Experimental findings from article PMC7862700, “An all-to-all approach to the identification of sequence-specific readers for epigenetic DNA modifications on cytosine” are described below.

What all share (assay): DAPPL (digital affinity profiling via proximity ligation, sequencing); 10 mM Tris-HCl pH 7.5, 50 mM NaCl, 1 mM DTT, 4% glycerol, room temperature, 30 min; GST-TFs on glutathione beads, 16-mer random dsDNA library, 0.1% formaldehyde crosslink after washing; high values mean tight binding
In one test the target is T1, FEV (Homo sapiens, UniProt Q99581 1-238).
T1 sequence: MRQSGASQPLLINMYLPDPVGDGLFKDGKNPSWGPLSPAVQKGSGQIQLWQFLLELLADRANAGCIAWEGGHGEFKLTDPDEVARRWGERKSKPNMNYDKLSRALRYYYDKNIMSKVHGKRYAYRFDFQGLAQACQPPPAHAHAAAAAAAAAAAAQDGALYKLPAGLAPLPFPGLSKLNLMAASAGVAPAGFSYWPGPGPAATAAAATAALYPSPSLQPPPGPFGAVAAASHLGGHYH
Particulars: protein: recombinant; tags: N-terminal GST; dsDNA, one strand shown. The essentials: (§1)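 Binding signal is each hexamer's read frequency for a factor divided by its frequency in the tag-only sample. The factors were GST-fused human transcription factors from yeast, captured on glutathione beads, DNA-barcoded and pooled with that sample. Pools were incubated with 200 nmole of a random double-stranded 16-mer DNA library in Tris/NaCl/DTT/glycerol buffer at room temperature for 30 min, then washed, crosslinked with 0.1% formaldehyde, proximity-ligated with BsaI/T4 ligase (1 h, 37 °C), PCR-amplified and sequenced on an Illumina NextSeq500.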

Another test addresses ETV5 (Homo sapiens, UniProt P41161 1-510). The conditions noted are these: protein: recombinant; tags: N-terminal GST; dsDNA, one strand shown. The essentials:
as §1

The target in another test is HSF1 (Homo sapiens, UniProt Q00613 1-529). Particulars: protein: recombinant; tags: N-terminal GST; chain copies: 3; dsDNA, one strand shown. The essentials:
as §1

The next test addresses T2, SPIC (Homo sapiens, UniProt Q8N5J4 1-248).
T2 sequence: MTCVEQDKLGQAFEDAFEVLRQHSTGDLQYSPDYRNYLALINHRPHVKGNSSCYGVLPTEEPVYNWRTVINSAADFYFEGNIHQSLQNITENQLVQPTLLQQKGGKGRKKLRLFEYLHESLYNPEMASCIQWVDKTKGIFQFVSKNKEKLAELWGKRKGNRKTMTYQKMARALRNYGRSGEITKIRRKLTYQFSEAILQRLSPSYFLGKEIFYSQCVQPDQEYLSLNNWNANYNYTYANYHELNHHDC
Particulars: protein: recombinant; tags: N-terminal GST; dsDNA, one strand shown. The essentials:
as §1

The next test concerns the target ELF4 (Homo sapiens, UniProt Q99607 1-663). Particulars: protein: recombinant; tags: N-terminal GST; dsDNA, one strand shown. The essentials: as §1
For the next test, the target named is T3, ELK4 (Homo sapiens, UniProt P28324-2 1-405).
T3 sequence: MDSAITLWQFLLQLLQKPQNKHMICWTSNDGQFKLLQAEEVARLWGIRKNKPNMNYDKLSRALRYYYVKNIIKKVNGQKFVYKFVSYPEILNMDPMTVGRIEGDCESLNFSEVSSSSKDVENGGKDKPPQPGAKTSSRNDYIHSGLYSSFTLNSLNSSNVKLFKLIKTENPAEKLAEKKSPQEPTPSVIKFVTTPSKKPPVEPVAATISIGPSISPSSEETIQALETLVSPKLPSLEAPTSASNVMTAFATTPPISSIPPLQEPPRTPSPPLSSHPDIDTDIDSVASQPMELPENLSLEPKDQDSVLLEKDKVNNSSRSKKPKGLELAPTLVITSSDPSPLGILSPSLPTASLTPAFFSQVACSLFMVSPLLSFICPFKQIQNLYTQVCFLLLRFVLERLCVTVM
Particulars: protein: recombinant; tags: N-terminal GST; dsDNA, one strand shown. The essentials:
as §1

The target of another test is T4, ETV2 (Homo sapiens, UniProt O00321 1-342).
T4 sequence: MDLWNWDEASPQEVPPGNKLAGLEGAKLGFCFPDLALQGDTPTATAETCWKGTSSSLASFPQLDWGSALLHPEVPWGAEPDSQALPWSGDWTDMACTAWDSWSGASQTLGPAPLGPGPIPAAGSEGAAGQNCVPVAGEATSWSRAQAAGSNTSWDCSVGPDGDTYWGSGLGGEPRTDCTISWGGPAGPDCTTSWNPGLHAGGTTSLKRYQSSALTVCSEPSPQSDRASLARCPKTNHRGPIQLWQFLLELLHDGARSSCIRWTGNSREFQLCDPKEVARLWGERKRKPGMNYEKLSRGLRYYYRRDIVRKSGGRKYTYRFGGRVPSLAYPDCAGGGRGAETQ
The conditions noted are these: protein: recombinant; tags: N-terminal GST; dsDNA, one strand shown. The essentials:
as §1

For a further test, the target named is T5, ELF3 (Homo sapiens, UniProt P78545 1-371).
T5 sequence: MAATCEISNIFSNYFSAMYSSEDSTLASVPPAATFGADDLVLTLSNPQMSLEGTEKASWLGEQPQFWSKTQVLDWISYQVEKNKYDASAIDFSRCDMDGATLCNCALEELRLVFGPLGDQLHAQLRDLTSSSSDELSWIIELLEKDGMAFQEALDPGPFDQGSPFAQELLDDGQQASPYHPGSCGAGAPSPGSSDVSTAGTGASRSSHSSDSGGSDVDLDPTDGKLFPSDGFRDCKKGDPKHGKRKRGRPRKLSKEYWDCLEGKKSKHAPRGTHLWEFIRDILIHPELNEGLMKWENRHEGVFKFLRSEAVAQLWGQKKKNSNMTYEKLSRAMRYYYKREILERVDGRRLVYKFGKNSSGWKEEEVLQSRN
The conditions noted are these: protein: recombinant; tags: N-terminal GST; dsDNA, one strand shown. The essentials:
as §1

The target of another test is CRX (Homo sapiens, UniProt O43186 1-299). The conditions noted are these: protein: recombinant; tags: N-terminal GST; dsDNA, one strand shown. The essentials: as §1
Sequence of CRX (O43186 whole entry): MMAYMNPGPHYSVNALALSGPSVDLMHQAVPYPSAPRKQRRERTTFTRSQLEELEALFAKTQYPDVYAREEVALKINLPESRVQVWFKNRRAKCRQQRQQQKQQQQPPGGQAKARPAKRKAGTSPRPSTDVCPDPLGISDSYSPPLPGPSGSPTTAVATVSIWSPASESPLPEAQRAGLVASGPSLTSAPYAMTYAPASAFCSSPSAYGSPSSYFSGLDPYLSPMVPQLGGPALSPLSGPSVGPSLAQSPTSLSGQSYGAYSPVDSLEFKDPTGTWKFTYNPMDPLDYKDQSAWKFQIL
A further test deals with ETV1 (Homo sapiens, UniProt P50549 1-477). Particulars: protein: recombinant; tags: N-terminal GST; dsDNA, one strand shown. The essentials:
as §1

For a further test, the target named is T6, ERF (Homo sapiens, UniProt P50548 1-548).
T6 sequence: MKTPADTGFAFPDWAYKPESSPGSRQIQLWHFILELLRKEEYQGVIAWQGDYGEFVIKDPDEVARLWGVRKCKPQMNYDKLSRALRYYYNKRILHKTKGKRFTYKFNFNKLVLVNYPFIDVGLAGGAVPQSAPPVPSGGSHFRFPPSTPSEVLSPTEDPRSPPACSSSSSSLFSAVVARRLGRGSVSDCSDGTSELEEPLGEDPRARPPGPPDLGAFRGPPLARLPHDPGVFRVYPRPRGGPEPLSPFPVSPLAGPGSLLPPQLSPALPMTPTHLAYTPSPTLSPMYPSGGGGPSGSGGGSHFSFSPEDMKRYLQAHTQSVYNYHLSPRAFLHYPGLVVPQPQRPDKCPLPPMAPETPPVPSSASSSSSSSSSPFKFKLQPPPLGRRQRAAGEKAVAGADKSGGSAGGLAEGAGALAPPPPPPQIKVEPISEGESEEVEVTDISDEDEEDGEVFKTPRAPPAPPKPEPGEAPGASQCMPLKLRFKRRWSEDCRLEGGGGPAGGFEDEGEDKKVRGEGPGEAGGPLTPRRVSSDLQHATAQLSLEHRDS
The conditions noted are these: protein: recombinant; tags: N-terminal GST; dsDNA, one strand shown. The essentials: as §1

Another test concerns the target T7, ETV3L (Homo sapiens, UniProt Q6ZN32 1-361).
T7 sequence: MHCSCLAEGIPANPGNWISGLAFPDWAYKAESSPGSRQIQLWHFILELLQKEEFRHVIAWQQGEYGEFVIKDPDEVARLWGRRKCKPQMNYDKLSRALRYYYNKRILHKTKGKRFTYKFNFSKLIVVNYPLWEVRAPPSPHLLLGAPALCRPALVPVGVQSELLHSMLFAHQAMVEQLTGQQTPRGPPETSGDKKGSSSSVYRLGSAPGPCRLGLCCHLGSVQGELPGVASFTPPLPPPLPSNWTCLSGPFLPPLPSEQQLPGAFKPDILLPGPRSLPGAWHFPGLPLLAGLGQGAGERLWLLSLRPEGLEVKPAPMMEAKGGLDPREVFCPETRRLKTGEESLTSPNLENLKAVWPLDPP
The conditions noted are these: protein: recombinant; tags: N-terminal GST; dsDNA, one strand shown. The essentials:
as §1

The target of a further test is T8, ETS2 (Homo sapiens, UniProt P15036 1-469).
T8 sequence: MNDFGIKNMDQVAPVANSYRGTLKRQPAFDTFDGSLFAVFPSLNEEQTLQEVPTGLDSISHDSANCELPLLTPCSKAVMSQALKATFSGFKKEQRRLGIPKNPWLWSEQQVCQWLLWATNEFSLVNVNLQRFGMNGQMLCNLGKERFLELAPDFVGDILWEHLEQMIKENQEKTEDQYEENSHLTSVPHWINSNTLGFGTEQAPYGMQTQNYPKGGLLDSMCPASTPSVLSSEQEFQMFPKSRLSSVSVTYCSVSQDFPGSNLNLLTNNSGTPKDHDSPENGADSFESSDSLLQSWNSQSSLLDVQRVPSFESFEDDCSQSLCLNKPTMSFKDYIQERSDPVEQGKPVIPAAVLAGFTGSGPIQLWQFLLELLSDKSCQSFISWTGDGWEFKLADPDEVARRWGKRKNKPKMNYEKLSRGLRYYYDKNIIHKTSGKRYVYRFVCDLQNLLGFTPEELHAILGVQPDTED
Particulars: protein: recombinant; tags: N-terminal GST; dsDNA, one strand shown. The essentials:
as §1

The target of another test is T9, SPDEF (Homo sapiens, UniProt O95238 1-335).
T9 sequence: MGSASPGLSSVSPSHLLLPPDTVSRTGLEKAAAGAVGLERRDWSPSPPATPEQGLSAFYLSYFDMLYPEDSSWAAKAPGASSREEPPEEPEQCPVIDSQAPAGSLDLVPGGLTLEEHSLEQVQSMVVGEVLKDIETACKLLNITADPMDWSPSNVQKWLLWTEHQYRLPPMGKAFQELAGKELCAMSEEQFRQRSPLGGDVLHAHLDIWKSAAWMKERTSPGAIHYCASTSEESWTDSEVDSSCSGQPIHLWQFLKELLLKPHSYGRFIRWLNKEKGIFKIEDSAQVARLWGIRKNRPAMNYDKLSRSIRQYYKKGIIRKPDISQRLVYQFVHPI
The conditions noted are these: protein: recombinant; tags: N-terminal GST; dsDNA, one strand shown. The essentials:
as §1

In another test the target is T10, ETV7 (Homo sapiens, UniProt Q9Y603 1-341).
T10 sequence: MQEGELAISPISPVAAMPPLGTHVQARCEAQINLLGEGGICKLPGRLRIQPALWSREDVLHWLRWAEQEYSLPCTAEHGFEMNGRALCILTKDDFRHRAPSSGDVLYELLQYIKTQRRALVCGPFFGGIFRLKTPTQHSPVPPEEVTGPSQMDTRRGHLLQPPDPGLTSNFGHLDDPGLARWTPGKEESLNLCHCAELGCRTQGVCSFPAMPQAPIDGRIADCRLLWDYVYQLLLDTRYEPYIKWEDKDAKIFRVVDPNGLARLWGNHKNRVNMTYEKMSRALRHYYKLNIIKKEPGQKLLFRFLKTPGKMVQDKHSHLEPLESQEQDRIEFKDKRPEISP
The conditions noted are these: protein: recombinant; tags: N-terminal GST; dsDNA, one strand shown. The essentials:
as §1

A further test addresses T11, ELF5 (Homo sapiens, UniProt Q9UKW6-2 1-255).
T11 sequence: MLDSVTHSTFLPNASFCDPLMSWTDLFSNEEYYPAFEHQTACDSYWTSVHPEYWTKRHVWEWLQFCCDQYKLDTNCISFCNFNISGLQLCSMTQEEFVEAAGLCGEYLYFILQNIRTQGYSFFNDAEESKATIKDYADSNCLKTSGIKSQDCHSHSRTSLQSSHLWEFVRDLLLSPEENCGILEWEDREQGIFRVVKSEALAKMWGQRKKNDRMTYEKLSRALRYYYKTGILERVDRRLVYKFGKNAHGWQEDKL
Particulars: protein: recombinant; tags: N-terminal GST; dsDNA, one strand shown. The essentials:
as §1

In a further test the target is T12, ETV3 (Homo sapiens, UniProt P41162-2 1-143).
T12 sequence: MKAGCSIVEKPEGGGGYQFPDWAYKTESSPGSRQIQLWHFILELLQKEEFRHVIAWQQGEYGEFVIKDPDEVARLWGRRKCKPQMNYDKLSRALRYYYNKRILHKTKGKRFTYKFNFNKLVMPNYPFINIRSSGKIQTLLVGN
The conditions noted are these: protein: recombinant; tags: N-terminal GST; dsDNA, one strand shown. The essentials:
as §1

Another test has as its target ETV6 (Homo sapiens, UniProt P41212 1-452). The conditions noted are these: protein: recombinant; tags: N-terminal GST; dsDNA, one strand shown. The essentials: as §1

Sequence of ETV1 (P50549 whole entry): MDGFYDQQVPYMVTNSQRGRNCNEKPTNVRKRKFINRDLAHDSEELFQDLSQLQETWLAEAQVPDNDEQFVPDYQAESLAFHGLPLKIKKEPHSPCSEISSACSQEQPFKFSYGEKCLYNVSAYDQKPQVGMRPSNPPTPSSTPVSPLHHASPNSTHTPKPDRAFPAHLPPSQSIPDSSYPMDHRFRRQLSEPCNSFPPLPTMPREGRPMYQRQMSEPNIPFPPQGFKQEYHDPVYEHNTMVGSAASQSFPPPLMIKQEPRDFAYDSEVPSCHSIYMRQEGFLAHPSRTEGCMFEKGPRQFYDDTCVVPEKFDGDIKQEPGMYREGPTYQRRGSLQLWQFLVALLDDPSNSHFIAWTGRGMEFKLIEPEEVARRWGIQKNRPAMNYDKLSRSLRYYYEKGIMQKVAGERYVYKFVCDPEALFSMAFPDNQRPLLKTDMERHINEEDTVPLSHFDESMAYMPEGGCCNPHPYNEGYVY
Sequence of ETV6 (P41212 whole entry): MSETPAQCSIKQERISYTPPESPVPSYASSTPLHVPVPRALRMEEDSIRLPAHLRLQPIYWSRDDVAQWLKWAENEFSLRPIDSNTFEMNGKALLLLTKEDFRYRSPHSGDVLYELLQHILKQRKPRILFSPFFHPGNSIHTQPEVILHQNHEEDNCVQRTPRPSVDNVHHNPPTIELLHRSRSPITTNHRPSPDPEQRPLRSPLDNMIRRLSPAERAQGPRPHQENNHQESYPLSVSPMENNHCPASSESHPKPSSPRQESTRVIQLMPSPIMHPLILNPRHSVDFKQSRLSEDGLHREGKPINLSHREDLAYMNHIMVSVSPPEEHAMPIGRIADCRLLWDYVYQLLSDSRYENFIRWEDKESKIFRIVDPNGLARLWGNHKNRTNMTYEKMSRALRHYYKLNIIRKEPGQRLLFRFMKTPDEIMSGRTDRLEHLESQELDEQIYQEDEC
Sequence of ELF4 (Q99607 whole entry): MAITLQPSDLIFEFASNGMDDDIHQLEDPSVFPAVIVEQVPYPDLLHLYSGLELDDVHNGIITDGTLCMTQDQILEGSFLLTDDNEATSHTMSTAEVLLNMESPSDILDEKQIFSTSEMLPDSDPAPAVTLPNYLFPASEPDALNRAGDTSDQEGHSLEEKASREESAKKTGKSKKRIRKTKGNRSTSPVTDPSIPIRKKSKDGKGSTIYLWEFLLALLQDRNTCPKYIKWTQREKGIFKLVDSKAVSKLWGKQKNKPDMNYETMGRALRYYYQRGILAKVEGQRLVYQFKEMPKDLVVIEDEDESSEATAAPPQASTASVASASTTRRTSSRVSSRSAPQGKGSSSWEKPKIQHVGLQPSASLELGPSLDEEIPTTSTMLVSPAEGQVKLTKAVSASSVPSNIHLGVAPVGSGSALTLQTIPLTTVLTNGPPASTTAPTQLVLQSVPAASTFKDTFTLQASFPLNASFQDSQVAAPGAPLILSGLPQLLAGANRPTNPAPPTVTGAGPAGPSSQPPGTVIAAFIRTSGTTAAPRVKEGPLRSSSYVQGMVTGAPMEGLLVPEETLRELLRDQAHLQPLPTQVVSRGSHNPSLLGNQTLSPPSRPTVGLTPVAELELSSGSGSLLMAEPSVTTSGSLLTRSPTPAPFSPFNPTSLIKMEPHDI
Sequence of HSF1 (Q00613 whole entry): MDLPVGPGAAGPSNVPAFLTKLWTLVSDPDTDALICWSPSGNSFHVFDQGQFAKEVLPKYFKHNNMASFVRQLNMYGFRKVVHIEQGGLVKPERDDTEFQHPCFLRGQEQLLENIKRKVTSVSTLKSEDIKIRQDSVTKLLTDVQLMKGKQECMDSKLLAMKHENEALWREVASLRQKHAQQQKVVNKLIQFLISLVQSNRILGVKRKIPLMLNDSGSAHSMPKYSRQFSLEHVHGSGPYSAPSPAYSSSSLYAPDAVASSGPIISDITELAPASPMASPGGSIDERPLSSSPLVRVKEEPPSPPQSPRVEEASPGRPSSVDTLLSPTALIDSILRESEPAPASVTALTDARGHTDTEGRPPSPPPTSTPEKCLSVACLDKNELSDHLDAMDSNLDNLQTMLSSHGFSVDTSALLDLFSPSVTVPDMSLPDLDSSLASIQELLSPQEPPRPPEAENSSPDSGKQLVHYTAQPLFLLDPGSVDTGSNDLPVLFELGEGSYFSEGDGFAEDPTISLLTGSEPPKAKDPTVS
Sequence of ETV5 (P41161 whole entry): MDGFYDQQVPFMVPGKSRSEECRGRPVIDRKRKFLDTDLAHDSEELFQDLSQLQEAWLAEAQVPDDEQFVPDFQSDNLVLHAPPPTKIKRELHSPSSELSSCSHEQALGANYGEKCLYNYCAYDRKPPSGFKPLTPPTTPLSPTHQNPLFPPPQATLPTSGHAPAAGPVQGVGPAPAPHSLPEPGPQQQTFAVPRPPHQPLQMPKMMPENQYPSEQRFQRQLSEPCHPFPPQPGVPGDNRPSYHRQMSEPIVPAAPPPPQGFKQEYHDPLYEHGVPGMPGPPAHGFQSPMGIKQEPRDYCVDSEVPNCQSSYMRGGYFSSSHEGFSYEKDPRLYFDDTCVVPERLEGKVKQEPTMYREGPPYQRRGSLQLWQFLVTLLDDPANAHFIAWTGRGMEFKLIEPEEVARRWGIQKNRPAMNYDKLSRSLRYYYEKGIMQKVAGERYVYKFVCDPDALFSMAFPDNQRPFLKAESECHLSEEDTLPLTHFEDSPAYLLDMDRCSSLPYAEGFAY

In the case of TCTCCA, the binding signal is 1.44 fold enrichment (6-mer frequency, TF over GST control) with FEV; 1.39 fold enrichment (6-mer frequency, TF over GST control) with ETV5; 1.91 fold enrichment (6-mer frequency, TF over GST control) with HSF1; 1.36 fold enrichment (6-mer frequency, TF over GST control) in the test with SPIC; 1.42 fold enrichment (6-mer frequency, TF over GST control) with ELF4; 1.69 fold enrichment (6-mer frequency, TF over GST control) with ELK4. The binding signal with ETV2 was 1.55 fold enrichment (6-mer frequency, TF over GST control); with ELF3 it was 1.29 fold enrichment (6-mer frequency, TF over GST control); in the test with CRX it was 1.52 fold enrichment (6-mer frequency, TF over GST control); with ETV1, 1.38 fold enrichment (6-mer frequency, TF over GST control); in the test with ERF, 1.42 fold enrichment (6-mer frequency, TF over GST control); with ETV3L, 1.58 fold enrichment (6-mer frequency, TF over GST control). Moreover, the binding signal was 1.53 fold enrichment (6-mer frequency, TF over GST control) with ETS2; 1.5 fold enrichment (6-mer frequency, TF over GST control) with SPDEF; 1.31 fold enrichment (6-mer frequency, TF over GST control) with ETV7; 1.37 fold enrichment (6-mer frequency, TF over GST control) with ELF5; 1.41 fold enrichment (6-mer frequency, TF over GST control) with ETV3; 1.4 fold enrichment (6-mer frequency, TF over GST control) with ETV6.
